Values without a mark were called inactive. A call without a number means that no potency is given here. Active and inactive are the calls of the source. Calls come from the whole dose curve; as a rule, active = well fitted curve in the direction sought with a large enough effect in the repeat runs; inconclusive = weak or mixed curves; inactive = flat fitted curve, though single readings scatter.
Assay: qHTS assay to test for compound auto fluorescence at 535 nm (green) in HepG2 cells (AID 720675)
Conditions: green autofluorescence 485/535 nm, 1 h; series mostly up to 91.3 µM
With `Cc1occc(=O)c1OC(=O)C(C)C` the Potency was “inactive”. In the case of `CC(C)C(=O)c1c(C(C)C)nn2ccccc12`, the Potency was “inactive”. For `NC(N)=Nc1nc(CSCC/C(N)=N/S(N)(=O)=O)cs1`, the Potency was “inactive”. In the case of `CO[Si](OC)(OC)c1ccccc1`, the Potency was “inactive”. In the case of `CN1C(=O)c2ccc([N+](=O)[O-])cc2C1=O`, the Potency was “inactive”. In the case of `CCOc1ccccc1C(N)=O`, the Potency was “inactive”. In the case of `CC(C)(O)CCC(C)(C)O`, the Potency was “inactive”. With `[Cl][In]([Cl])[Cl]` the Potency was “inactive”. For `CCn1cc(C(=O)O)c(=O)c2cc(F)c(N3CCNC(C)C3)c(F)c21` (configuration not stated), the Potency was “inactive”. For `O=C(O)CP(=O)(O)O`, the Potency was “inactive”.

Assay: qHTS assay to test for compound auto fluorescence at 460 nm (blue) in HEK293 cells (AID 720678)
Conditions: blue autofluorescence 405/460 nm; series mostly up to 91.3 µM
Method in brief: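 Triamterene serves as the blue fluorophore standard. Compound signal at 405/460 nm is read in HEK293 wells (2,000 cells, 10% dialyzed FBS) after overnight treatment at 37C.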
With `c1cnc2cc3c(cc2n1)C1CNCC3C1` the Potency was “inactive”. For `NC(N)=NC(=O)Cc1c(Cl)cccc1Cl`, the Potency was “inactive”. For `CC(=O)OCC1=C(C(=O)O)N2C(=O)[C@@H](NC(=O)Cc3cccs3)[C@H]2SC1`, the Potency was “inactive”. `NCCCCCC(=O)O` gave a fluorescence, % of triamterene of 0.0733% [at 18.6 µM]. For `CC1COC(=O)O1` (configuration not stated), the Potency was “inactive”. For `OCC(CO)N[C@H]1C[C@](O)(CO)[C@@H](O)[C@H](O)[C@H]1O`, the Potency was “inactive”. With `C=C(C)C1CC=C(C)C(OC(C)=O)C1` (configuration not stated) the Potency was “inactive”. In the case of `C[N+]1([O-])CCOCC1`, the Potency was “inactive”. With `Cc1cccc(O)c1C` the Potency was “inactive”. For `Cc1cccc([N+](=O)[O-])c1C(=O)O`, the Potency was “inactive”. With `O=C(O)c1cc(Cl)cc(Cl)c1` the Potency was “inactive”. With `c1ccc2n[nH]nc2c1` the Potency was “inactive”. In the case of `Nc1cc(Cl)c(-c2cc(Cl)c(N)cc2Cl)cc1Cl`, the Potency was “inactive”. With `CCCNC(C)C(=O)Nc1ccccc1C` (configuration not stated) the Potency was “inactive”. In the case of `OCCN1CCNCC1`, the Potency was “inactive”. With `C/C=C/c1ccc(OCC)c(O)c1` the Potency was “inactive”. In the case of `C=CC(=O)OCCCCCCCC`, the Potency was “inactive”.

— PubChem BioAssay (Tox21)
